From PubChem BioAssay (Tox21)
Results filed as inconclusive are left out. A call without a number means that no potency is given here. Activity calls are given as the source filed them. Calls come from the whole dose curve; as a rule, active = well fitted cell-killing curve with a large enough effect in the repeat runs; inconclusive = weak or mixed curves, or effect the other way; inactive = flat fitted curve, though single readings scatter.

assay: qHTS assay to identify small molecule antagonists of the estrogen receptor alpha (ER-alpha) signaling pathway using the BG1 cell line in the presence of 0.1 nM 17-beta-estradiol - cell viability counter screen (AID 1259241); conditions: VM7Luc4E2 (BG1) viability, CellTiter-Fluor protease, 22 h, 0.1 nM estradiol agonist added; series mostly up to 92.4 µM; note: nearly all actives have a fitted effect of over 40% in size
In short: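 VM7Luc4E2 cells (endogenous full-length ER-alpha, 4xERE-luciferase), cultured 5 days in charcoal-stripped serum, exposed to compounds with 0.1 nM 17beta-estradiol (final) for 22 hr at 37C. Viability read in same wells as live-cell protease fluorescence after 30 min.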

Compound | Potency
CCCC(=O)OCc1ccccc1 | inactive
CCCCCCCCC(=O)OCC(C)OC(=O)CCCCCCCC (stereo unspecified) | inactive
O=C(O)c1ccncc1 | inactive
CCCCCCCCOCCCN | inactive
C[C@H]1C[C@H]2[C@@H]3CCC4=CC(=O)C=C[C@]4(C)[C@@]3(F)[C@@H](O)C[C@]2(C)[C@@]1(O)C(=O)COP(=O)(O)O | inactive
CC(C)(C)N | inactive
C=Cc1ccc(C=C)cc1 | inactive
C/C=C1\[C@H]2C=C(C)C[C@]1(N)c1ccc(=O)[nH]c1C2 | inactive
O=[N+]([O-])c1cccc(I)c1 | inactive
CC(=O)Nc1ccccc1O | inactive
CC1(COc2ccc(CC3SC(=O)NC3=O)cc2)CCCCC1 (stereo unspecified) | inactive
CC(=O)c1ccc(Cl)c(Cl)c1Cl | inactive
CC1=C(C)C(=O)C(C(CCCCCC(=O)O)c2ccccc2)=C(C)C1=O (stereo unspecified) | inactive
CCOc1ccccc1O | inactive
CCC1=C(C)CN(C(=O)NCCc2ccc(S(=O)(=O)NC(=O)NC3CCC(C)CC3)cc2)C1=O (stereo unspecified) | inactive
CC(C)=CCC[C@H](C)CCO | inactive
Cc1ccc(NC=O)c(C)c1 | inactive
[O-][n+]1ccc(Cl)cc1 | inactive
COc1ccc(/C=C/S(=O)(=O)NC(=O)c2ccc(C)cc2Cl)cc1 | inactive
CCC(C(=O)O)c1ccc(N2Cc3ccccc3C2=O)cc1 (stereo unspecified) | inactive

assay: qHTS assay to identify small molecule antagonists of the androgen receptor (AR) signaling pathway using the MDA cell line in the presence of 0.5 nM R1881 - cell viability counter screen (AID 1259242); conditions: MDA-kb2 viability, CellTiter-Fluor protease fluorescence, 16 h; series mostly up to 92.4 µM; note: nearly all actives have a fitted effect of over 45% in size
In short: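 Steps: plate MDA-kb2 cells, rest 5 hr at 37C without CO2; pin in compounds in DMSO; add R1881 to 0.5 nM final; incubate 16 hr; add CellTiter-Fluor, 30 min; read fluorescence.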

Compound | Potency
CCCC(=O)OCc1ccccc1 | inactive
CCCCCCCCC(=O)OCC(C)OC(=O)CCCCCCCC (stereo unspecified) | inactive
CC[C@H](NC(C)C)[C@H](O)c1ccc(O)c2[nH]c(=O)ccc12 | inactive
O=C(O)c1ccncc1 | inactive
CCCCCCCCOCCCN | inactive
COc1cc(CNC(=O)CCCC/C=C/C(C)C)ccc1O | inactive
C[C@H]1C[C@H]2[C@@H]3CCC4=CC(=O)C=C[C@]4(C)[C@@]3(F)[C@@H](O)C[C@]2(C)[C@@]1(O)C(=O)COP(=O)(O)O | inactive
CC(C)(C)N | inactive
CNc1ccccc1 | inactive
C=Cc1ccc(C=C)cc1 | inactive
C/C=C1\[C@H]2C=C(C)C[C@]1(N)c1ccc(=O)[nH]c1C2 | inactive
O=C1OC(=O)C2CC=CCC12 (stereo unspecified) | inactive
CC1(C)C(=O)NC(=O)N1CO | inactive
Nc1ccc(C(=O)Oc2ccccc2)c(O)c1 | inactive
COC(=O)/C=C/C(C)=C\C=C\C(C)=C\C=C\C=C(C)\C=C\C=C(C)\C=C\C(=O)O | inactive
C/C(=C(\CCO)SS/C(CCO)=C(\C)N(C=O)Cc1cnc(C)nc1N)N(C=O)Cc1cnc(C)nc1N | inactive
O=[N+]([O-])c1cccc(I)c1 | inactive
CC(=O)Nc1ccccc1O | inactive

Compound | Potency
CC1(COc2ccc(CC3SC(=O)NC3=O)cc2)CCCCC1 (stereo unspecified) | inactive
CC(=O)c1ccc(Cl)c(Cl)c1Cl | inactive
CC1=C(C)C(=O)C(C(CCCCCC(=O)O)c2ccccc2)=C(C)C1=O (stereo unspecified) | inactive
CO[C@@H]1COCC[C@@H]1N[C@@H]1CC[C@@](C(=O)N2CCc3ncc(C(F)(F)F)cc3C2)(C(C)C)C1 | inactive
O=C(NC1CCN(CCc2c[nH]c3ccccc23)CC1)c1ccccc1 | inactive
N#CCCCC(C#N)CCC#N (stereo unspecified) | inactive
C(/C=C/C=C/Nc1ccccc1)=Nc1ccccc1 | inactive
CCC(C)C1N=C(C)C(C)S1 (stereo unspecified) | inactive
Cc1cc(C)n(CO)n1 | inactive
CCOc1ccccc1O | inactive
CCC1=C(C)CN(C(=O)NCCc2ccc(S(=O)(=O)NC(=O)NC3CCC(C)CC3)cc2)C1=O (stereo unspecified) | inactive
CC(C)C/C=C(\C=O)c1ccccc1 | inactive
CC(C)=CCC[C@H](C)CCO | inactive
Cc1ccc(NC=O)c(C)c1 | inactive
NC(=O)c1cc[n+](CC2=C(C(=O)[O-])N3C(=O)[C@@H](NC(=O)Cc4cccs4)[C@H]3SC2)cc1 | inactive
[O-][n+]1ccc(Cl)cc1 | inactive
COc1ccc(/C=C/S(=O)(=O)NC(=O)c2ccc(C)cc2Cl)cc1 | inactive
CCC(C(=O)O)c1ccc(N2Cc3ccccc3C2=O)cc1 (stereo unspecified) | inactive
